# Compounds without any hit were thinned out: in the full panel of roughly 83,000, 20% have a hit.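 Treatment: one concentration, 48 hours, 96-well format. Scoring: percent growth, with anything below 10 considered active.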 A number with no mark means an inactive call. Activity calls are given as the source filed them.
# Tested on: SW-620 colon
# Experiment: NCI-60 one-dose screen, 48 h (100 = growth as untreated, 0 = no growth, -100 = all killed)
# Settings: 10 µM unless noted
row,SMILES,growth
1,CC1(C)OB(O)c2cc(-c3nc4ccc5[nH]ncc5c4c4c3CCCC4)ccc21,59.4%
2,COc1ccc(/C=C2\COc3ccc(O)cc3C2=O)cc1,84.6%
3,CN1C(=O)/C(=C/c2ccc(C(=O)Nc3ncc(Cc4cccc(Cl)c4)s3)cc2)SC1=S,37.4%
4,CN(C)c1ccc(-c2nc(-c3ccccc3)c(-c3ccccc3)[nH]2)cc1,108%
5,Cc1n[nH]c2ccc(Br)cc2c1=O,113%
6,CCOc1cccc(/C=N/NC(=O)c2cccc(Nc3ccnc(C(F)(F)F)c3)c2)c1O,36.6%
7,COc1ccc(CNc2c3ccccc3nc3ccccc23)c(OC)c1,20.7%
8,COc1ccc2c(c1)c(-c1nc(-c3c[nH]c4ncccc34)cs1)cn2CCO,63.1%
9,COc1ccc(C(O)c2cc3c(N)c(C(=O)Nc4cccc(Cl)c4C)sc3nc2C)cc1 (stereo unspecified),17.9%
10,CC1CCN(C(=S)SCC(=O)NC(=O)c2ccccc2)CC1,105%
11,CS(=O)(=O)Nc1cc(-c2ccc3ncc(C#N)c(Nc4ccc(F)c(Cl)c4)c3c2)cnc1Cl,5.69% (active)
12,CCN1C(=O)N(CC)C2C1NN=c1s/c(=C3\C(=O)N(CC(C)C)c4ccccc43)c(=O)n12 (stereo unspecified),33.9%
13,O=C(CI)NC(=O)NC(=O)NCc1ccccc1,25.2%
14,CCn1cc(CNc2ccc(C(=O)Nc3cc4cc(OC)c(OC)cc4c(C)n3)cc2)cn1,75.3%
15,C=CCN1C(=O)c2cccc3c(N4CCOCC4)ccc(c23)C1=O,7.24% (active)
16,CC1=C2[C@@H](CC1)[C@]1(C)O[C@@](c3ccccc3)(C[C@H]1OC(=O)CO)[C@H]2OC(=O)/C=C/c1ccccc1,104%

row,SMILES,growth
1,CSc1nc(C)c([N+](=O)[O-])c(N)n1,104%
2,CCOC(=O)c1c(C)nc2c(c1N)/C(=C/c1ccc(OC)cc1)C(=O)N2Cc1ccccc1,55.6%
3,CCN(CC)Cc1cc(Nc2ccnc3cc(Cl)ccc23)ccc1O,88.4%
4,Cc1ccc(-c2nc3nc(-c4ccccc4)nc(N4CCCN(S(C)(=O)=O)CC4)c3o2)cc1,44.1%
5,CCCCCN(CCCCC)CC(O)c1cc(C)c2ccc3cc(C(C)C)ccc3c2c1 (stereo unspecified),-75.3% (active)
6,NC(N)=NS(=O)(=O)c1ccc(NC2=C(I)C(=O)c3ncccc3C2=O)cc1,91.1%
7,O=C1/C(=C\c2ccccn2)c2ccccc2N1c1c(Cl)cccc1Cl,-56.9% (active)
8,CCCCNC(=O)Oc1ccc(/C(=C(/C)Cc2ccc(OC)cc2)c2ccc(OCCN3CCCCC3)cc2)cc1,77.4%
9,O=C(/C=C/c1ccc(Cl)cc1)c1cccc(OCCCOc2cccc(C(=O)/C=C/c3ccc(Cl)cc3)c2)c1,98.6%
10,Cc1ccc(/C=C(\C#N)n2nnc3cc(F)c(F)cc32)cc1,9.9% (active)
11,O=P(O)(O)OCC1OC(n2cnc3c(NCc4ccco4)ncnc32)C(O)C1O (stereo unspecified),14.8%
12,O=C(C1=Cc2cc3ccccc3n2Cc2cnnn21)c1ccc(O)cc1,28.7%
13,COc1ccc(-c2nc3c(N)c(CO)cnc3s2)cc1,94.1%
14,COc1ccc2c(c1)c(/C(O)=C1\COC(=O)C1=O)cn2Cc1ccc(F)cc1,101%
15,Cc1ccc(/C=C/C(=O)c2cccc(OCCCOc3cccc(C(=O)/C=C/c4ccc(C)cc4)c3)c2)cc1,68.1%

# Source: PubChem BioAssay (NCI)
